This passage reports Potency results from PubChem BioAssay (NCATS).

Each structure is given as a SMILES string. Inconclusive results are not listed. Where a call stands in place of a potency, no number is given. Calls of active or inactive are those of the source. Calls follow the shape of the dose curve; as a rule, active = well fitted inhibition curve with a large enough effect; inconclusive = small, poorly fitted or top-dose-only effect; inactive = flat fitted curve, though single readings scatter.
Potency is read from the fitted curve at half-maximal effect.

This assay in a line: P-glycoprotein substrates identified in KB-8-5-11 adenocarcinoma cell line, qHTS therapeutic library screen (AID 1346987). Also: nearly all actives have a fitted effect of over 65% in size. To be noted: KB-8-5-11 (P-gp overexpressing) viability, CellTiter-Glo, 72 h; series mostly up to 44.5 µM. In a few lines: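 Human cervical adenocarcinoma KB-8-5-11 cells, selected in colchicine to over-express P-gp and assayed without it, were exposed for 72 h to titrated compounds. An ATP-based luminescent viability signal gave AC50.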
`COCC1=C(C(=O)OC(C)OC(=O)OC(C)C)N2C(=O)[C@@H](NC(=O)/C(=N\OC)c3csc(N)n3)[C@H]2SC1` (stereo partly specified): the Potency entry was “inactive”. Take `CCC(=O)OCC(=O)[C@@]1(OC(=O)CC)[C@@H](C)C[C@H]2[C@@H]3CCC4=CC(=O)C=C[C@]4(C)[C@@]3(Cl)[C@@H](O)C[C@@]21C`: the Potency result is “inactive”.

Regarding `CC(C)(C)c1ccc(C(=O)Nc2cc(Cl)c(Br)cc2C(=O)O)cc1`, the Potency was 10.3 µM (active). Consider `OCC(O)COc1ccc(Cl)cc1` (stereo unspecified), for which the Potency entry was “inactive”. For `C=C[C@@]1(C)CCC2C(=CCC3[C@]2(C)CCC[C@@]3(C)C(=O)O)C1` (stereo partly specified), the Potency result was “inactive”. The same measure for `CC(=O)c1ccc2c(c1)[C@H](NC(=O)c1ccc(F)c(Cl)c1)[C@H](O)C(C)(C)O2`: “inactive”.
